Bioassay records as filed in PubChem BioAssay.
TRHR agonist – qHTS for Small Molecule Agonists and Allosteric Enhancers of Human TRH Receptor: Primary Screen for Agonists; TRHR cells, calcium flux fluo-8, FDSS agonist mode; activation, % at 2 µM; actives 0.18% (n = 360,000)
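TRHR-expressing cells loaded with fluo-8 calcium dye; 23 nL library compound pin-transferred, kinetic FDSS fluorescence (Ex 480/Em 530) recorded about 180 s for agonist-induced calcium release, before a 10 nM TRH EC20 addition for potentiator mode.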
TRHR PAM – qHTS for Small Molecule Agonists and Allosteric Enhancers of Human TRH Receptor: Primary Screen for Enhancers | Thyrotropin-releasing hormone receptor (Homo sapiens), P34981 | TRHR cells, fluo-8 calcium fluorescence, EC20 TRH enhancement | enhancement, % at 2 µM | actives 0.66% (n = 360,000) | AID 493056, 2011; in the data active = enhancement above about 30%
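Enhancer read-out: after compound pinning and an initial kinetic agonist-mode read, an EC20 of TRH (10 nM final) was injected and fluo-8 calcium signal (Ex 480/Em 530) followed at 1 s/cycle for 100 cycles in TRHR-expressing cells.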
D1 antagonist – Antagonist of Human D 1 Dopamine Receptor: qHTS. D(1A) dopamine receptor (Homo sapiens), P21728. HEK293 TREx D1 cells, calcium flux, dopamine EC80; stronger effect = lower value. activity change, negative = inhibition, % at 10 µM. actives 3.2% (n = 360,000); in the data active = activity change below about -30%
Target sequence (P21728 whole entry, looked up): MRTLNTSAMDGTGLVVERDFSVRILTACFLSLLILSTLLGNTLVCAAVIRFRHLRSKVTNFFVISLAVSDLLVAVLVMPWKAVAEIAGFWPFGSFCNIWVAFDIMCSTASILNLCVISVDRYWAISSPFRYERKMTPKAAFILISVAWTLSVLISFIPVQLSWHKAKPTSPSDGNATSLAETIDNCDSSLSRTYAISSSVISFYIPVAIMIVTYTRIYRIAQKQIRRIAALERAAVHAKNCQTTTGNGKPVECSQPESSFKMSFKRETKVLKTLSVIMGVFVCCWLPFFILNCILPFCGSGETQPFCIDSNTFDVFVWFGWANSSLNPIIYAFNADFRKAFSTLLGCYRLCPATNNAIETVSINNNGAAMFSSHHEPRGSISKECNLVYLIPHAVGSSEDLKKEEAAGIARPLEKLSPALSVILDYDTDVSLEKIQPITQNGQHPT
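Calcium flux readout: force-coupled, inducible Hek293 Trex D1 line, cells induced overnight at 30 C with tetracycline, dye-loaded 30–90 min at RT. Antagonism scored against EC80 dopamine challenge given 180 s after compound.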
D1 PAM – Potentiators of Human D1 Dopamine Receptor: qHTS; D(1A) dopamine receptor (Homo sapiens), P21728; HEK293 TREx D1 cells, calcium flux, dopamine EC20 potentiation; potentiation, % at 10 µM; actives 0.036% (n = 360,000); AID 504651, 2011; in the data active = potentiation above about 30%
D1 ag – Allosteric Agonists of the Human D1 Dopamine Receptor: qHTS. D(1A) dopamine receptor (Homo sapiens), P21728. HEK293 T-REx D1 cells, calcium flux, agonist mode. activation, % at 2 µM. actives 1% (n = 360,000). AID 504660, 2011
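Tetracycline-induced HEK293 TREx D1 cells, force-coupled to calcium signalling, were dye-loaded with a no-wash calcium kit. Compound was pin-added after a 10 s baseline. Fluorescence was read kinetically at 1 cycle/s for 180 s, with calcium rises flagged as agonism.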
Hits are given with their value; . = inactive. Shown are actives, neighbours in structure and some others; about 4.7% of the full set was active somewhere. Rule as the data show it, unless noted: active = activation above about 30%; inactive = the rest.

SMILES	TRHR agonist	TRHR PAM	D1 antagonist	D1 PAM	D1 ag
COC(=O)c1ccc(NS(=O)(=O)c2ccc3[nH]c(=O)oc3c2)cc1	.	.	-30.2	.	.
COC(=O)COc1nsnc1N1CCOCC1	.	.	-60.4	.	.
COc1ccc(C2CCCN2C(=S)Nc2ccc(C)cc2C)cc1OC (stereo not given)	.	.	-38	.	.
CNC(=O)c1cc2c(n(-c3ccc(C)cc3)c1=O)CC(C)(C)CC2=O	.	.	.	.	.
CC(=O)c1cc2c(cc1NC(=O)CSc1nc3ccccc3[nH]1)OCO2	.	.	.	.	.
Cc1cccc(NC(=O)Cn2c(O)c(N=NC(=O)c3ccccc3O)c3ccccc32)c1	.	.	.	.	.
COc1cccc(NC(=O)CCN2CCN(c3ccccc3F)CC2)c1	.	.	.	.	.
Cc1cccc(CNC(=O)CN2C(=O)CCCc3ccccc32)c1	.	.	.	.	.
COc1cccc(NC(=O)CNS(=O)(=O)c2ccc(Cl)cc2)c1	.	.	.	.	.
CCOC(=O)c1ccc(NC(=S)Nc2cccc(N)n2)cc1	.	.	-34.2	.	.
CC(C)c1ccccc1NC(=O)C(Cc1c[nH]c2ccccc12)NC(=O)OC(C)(C)C (stereo not given)	.	.	.	.	.
COc1cccc(-n2nnc(S(=O)(=O)c3ccc(C)cc3)c2N)c1	.	.	-35.9	.	.
COc1ccc(CN2CCn3ncc(C(=O)Nc4cccc(C)c4)c3C2=O)cc1	.	.	.	.	.
O=C(Oc1ccc(Br)cc1C(=S)N1CCOCC1)c1ccc([N+](=O)[O-])cc1[N+](=O)[O-]	.	36	.	.	.
O=C(O)c1ccccc1C(=O)N1CCN(Cc2ccc3c(c2)OCO3)CC1	.	.	.	.	.
O=C(O)c1cccc(OCCN2CCCC2=O)c1	.	.	-32	.	.
COc1ccc(Cn2c(SCc3ccc(C(=O)NC4CCCC4)cc3)nc3ccncc32)cc1	.	.	-31	.	.
COCCCNC(=O)c1cc(=O)n(Cc2ccc(Cl)cc2)c2ccccc12	.	.	-31	.	.
Cc1cc(O)c(C(C)C)cc1N=Nc1ccccc1C(=O)O	.	.	.	.	.
O=S(=O)(Nc1cc(Cl)ccc1-n1cncn1)c1ccc(F)cc1	.	.	.	.	.
COc1ccc(N=C2NC(=O)/C(=C/c3ccc(O)c(OC)c3)S2)cc1	.	.	.	.	.
Cc1cc2nc3c(=O)n(C4CCCCC4)c(=O)[nH]c3nc2cc1N	119.2	.	.	.	213.2
COc1ccc(/C=C/C(=O)OCC(=O)NCCC2=CCCCC2)cc1	.	.	-36.5	.	.
COc1cccc(CNC(=O)Cn2c(=O)ccc3cc(S(=O)(=O)N4CCCC4)ccc32)c1	.	.	.	.	.
Cc1nn(C(C)C(=O)NCCc2cccs2)c(=O)c2nn(-c3ccccc3)c(C)c12 (stereo not given)	.	.	.	.	.
SMILES	TRHR agonist	TRHR PAM	D1 antagonist	D1 PAM	D1 ag
Cc1ccc(C(=O)NCCCNC(=O)COc2ccc(Cl)c(C)c2)cn1	.	.	-40	.	.
COc1ccc(NC(=O)CN(C)C(=O)c2cccc(S(=O)(=O)N3CCN(C)CC3)c2)cc1	.	.	.	.	.
O=C(Nc1ccncc1)c1ccc(Cl)c(S(=O)(=O)N2CCCCC2)c1	.	.	-39	.	.
O=C(N/N=C/c1cccnc1)c1ccccc1OCc1cccc(Br)c1	.	.	.	.	.
Cc1ccc(CN2CCN(C(=O)CC(C)C)CC2)cc1	.	.	.	.	.
COc1ccc(NS(=O)(=O)c2c(C)n(C)c(=O)n(C)c2=O)cc1OC	.	.	-31	.	.
Cc1cc(C)c(NS(=O)(=O)c2ccc(-c3coc(C)n3)cc2)c(C)c1	.	.	.	.	.
O=C(/C=C/c1ccc(F)cc1)NC(=S)N1CCN(Cc2ccccc2)CC1	.	.	.	.	.
